Source: PubChem BioAssay (National Center for Advancing Translational Sciences (NCATS))
In the library only some 0.4% were active in any assay of this set; here they are far more common.
FMDV FLuc – antivirals against foot and mouth disease virus; Potency, µM (highest dose often 57.5 µM), for the others: at the highest dose activity change, negative = inhibition, usual class: inhibitors; 0.23% of 120,000 active; AID 1745856; FMDV antiviral cell assay, firefly luciferase signal; note: nearly all actives have a fitted effect of over 60% in size
FMDV Renilla – FMDV antiviral activity by Renilla signal | 0.32% of 120,000 active | Potency, µM (series often up to 57.5 µM), without a hit: at the highest dose activity change, negative = inhibition, actives largely listed as inhibitors | FMDV replicon cells, Renilla luciferase signal; note: nearly all actives have a fitted effect of over 55% in size
* marks the source's active call; other numbers are inactive results; u = inconclusive; [ ] = dose if it differs, or a comment. Calls come from the whole dose curve. % is set by controls: 0 for no effect and ±100 for the full control effect; potency is the fitted concentration of half-maximal effect.

SMILES	FMDV FLuc	FMDV Renilla
Cc1ccc(NC(=O)C2CCCCC2)cc1	197.4%	1.1%
O=C(O)c1ccc(C2SCCCS2)cc1	0.0%	-1.0%[1.06 µM]
Cc1cc2nc(/C(C#N)=C/c3ccc4c(c3)OCO4)[nH]c2cc1C	208.7%	78.1%
CC(=O)c1[nH]c(C)c(C(=O)NCc2ccc(Cl)cc2)c1C	11.2µM*	u
COc1ccc(-c2cc3ccc(OC(=O)C(C)(C)C)cc3oc2=O)cc1OC	143.9%	67.9%
Fc1cccc(-c2nc(COc3ccccc3F)co2)c1	159.7%	10.0%
Cc1nc(C)c(-c2ccc(SCC(=O)Nc3ccc(F)c(F)c3)nn2)s1	u	7.94µM*
COc1ccc(C2CC(=O)Nc3cc4c(cc32)OCO4)c(OC)c1 (stereo unspecified)	16.2%	-7.0%
CCc1nn2c(=O)cc(CNc3ccc4c(c3)OCCCO4)nc2s1	4.47µM*	2.7%
C/C(=N/NC(=O)C1CC1)c1ccc(Cl)c(Cl)c1Cl	12.5%	5.8%
CCOc1ccc(CCNc2ncnc3onc(C)c23)cc1OCC	3.16µM*	2.51µM*
COc1ccc(Nc2cc(C)nc(Nc3ccc(NC(=O)CC(C)(C)C)cc3)n2)cc1	u	22.4µM*
C(#CCN1CCN(CC#CCOCc2ccccc2)CC1)COCc1ccccc1	-6.6%	-3.5%
COC(=O)c1ccoc1COC(=O)c1ccc2c(c1)CCCC2	79.2%	5.2%
CS(=O)(=O)c1ccc2nc(NC(=O)CS(=O)(=O)c3ccc(Cl)cc3)sc2c1	0.0%	-8.4%
COc1ccc(Nc2cc(C)nc(NCc3ccccc3)n2)cc1	0.3%	-23.8%
NC(=O)COC(=O)c1ccc(C2Nc3ccccc3S(=O)(=O)N2)cc1 (stereo unspecified)	-5.6%	-8.9%
CC(Oc1ccc2ccc(=O)oc2c1)C(=O)N1CCCCCC1 (stereo unspecified)	8.1%	3.8%
O=C(Nc1cccc(S(=O)(=O)N2CCOCC2)c1)c1ccc(OCc2cn3ccccc3n2)cc1	31.6µM*	u
Cc1ccccc1CC(=O)Nc1cccc2ncccc12	20.9%	8.9%
Cc1sc(NC(=O)c2ccco2)nc1-c1ccc2c(c1)N(C)C(=O)CO2	4.0%	-0.9%
CC(=O)Nc1ccc(S(=O)(=O)N2CCC(Oc3ccc(-n4cnnn4)cc3)CC2)cc1	-3.2%	13.4%
O=C(Nc1cc(C(F)(F)F)ccc1Cl)C1=C(c2ccccc2)S(=O)(=O)CCO1	3.9%	-30.8%
COc1ccccc1CC(=O)N1CCN(c2nc(-c3ccc(Cl)cc3)no2)CC1	u	7.08µM*
N#Cc1cccc(NC(=O)CCc2ncc(-c3ccc(Cl)cc3)o2)c1	20.2%	9.2%
SMILES	FMDV FLuc	FMDV Renilla
CC(C)c1cc(=O)oc2cc(OCC(=O)N3CCCCC3)ccc12	6.2%	-7.5%
Cc1cc(Nc2ccccc2)nc(Nc2ccc(NC(=O)c3ccc(Cl)cc3)cc2)n1	14.1µM*	12.6µM*
CCOc1ccccc1C1NC(=O)NC(CN2CCN(c3ccccn3)CC2)=C1C(=O)OC (stereo unspecified)	17.9%	4.9%
Cc1ccc(/C=C(/C#N)C(=O)Nc2cccc3ncccc23)cc1	2.0%	17.0%
CCCCN(C)Cc1ccc(OCc2ccccc2)c(OC)c1	71.9%	-3.3%[1.06 µM]
CC(NC(=O)c1nn(-c2ccccc2)c(=O)c2ccccc12)C1CC1 (stereo unspecified)	-11.8%	-2.8%
CC(C)(CNC(=O)c1cccc2ccccc12)CNC(=O)c1cccc2ccccc12	-20.5%	20.1%
COc1cc(OC)c(NC(=O)NCc2ccc3c(c2)CCN3C(C)=O)cc1Cl	-8.6%	-3.6%
Cc1nc2ccccc2nc1COC(=O)c1cccnc1	-5.1%	-7.9%
CCCCOc1ccc(C(=O)NCCc2csc(-c3ccc(OC)cc3)n2)cc1	12.6µM*	11.2µM*
Cc1cccc(C(=O)NNC(=S)NC(=O)/C=C/c2cccs2)c1	-3.0%	-20.6%
C/C(=N/NC(N)=S)C1=CC(C)(C)CCC1	0.0%	10.1%
Cn1c(=O)c2c(nc(NCCO)n2Cc2ccc(Cl)cc2)n(C)c1=O	12.6µM*	u
COc1ccc2cc(COC(=O)C3COc4ccccc4O3)ccc2c1 (stereo unspecified)	0.0%	12.2%
CN1CCN(C(NC(=O)c2cccs2)C(=O)c2ccccc2)CC1 (stereo unspecified)	100.1%	133.9%
COc1ccc(CN2CCc3c(c(=O)n4ncc(C(=O)N5CCN(c6ccccc6OC)CC5)c4n3C)C2)cc1	2.82µM*	1.78µM*
O=C(Nc1nc(-c2ccc(Cl)cc2)cs1)C1CCN(C(=O)c2ccoc2)CC1	u	10µM*
CCCn1nc(C(=O)Nc2ncc(Cc3cccc(Cl)c3)s2)ccc1=O	28.2µM*	u
CC1OC(OC2CCC3(C=O)[C@H]4CCC5(C)C(C6=CC(=O)OC6)CCC5(O)[C@@H]4CCC3(O)C2)C(O)C(O)C1O (stereo partly specified)	-78.5%	-74.6%
CCCCN(CC)CCNC(=O)COCc1cc(-c2cccs2)on1	-13.4%	-16.9%
Cc1nc2nncn2c(NCc2ccc(Cl)cc2)c1C	u	1.41µM*
O=C(Nc1ccccn1)c1ccc(C2SCCCS2)cc1	12.6µM*	22.5%
CNC(=O)c1ccc(OCc2coc(-c3cccc(F)c3)n2)cc1	-21.5%	-39.1%
Cc1cc(C(=O)C(C)Sc2nnnn2C2CCCC2)c(C)n1Cc1ccco1 (stereo unspecified)	13.1%	6.9%
Cc1ccccc1-n1c(/C=C/c2c(C)n(C)c3ccccc23)nc2ccccc2c1=O	1.8%	-11.6%
SMILES	FMDV FLuc	FMDV Renilla
Cc1ccc(-n2nnc(C(=O)Nc3nccs3)c2C(C)C)cc1	10.1%	-2.4%
COc1ccc(Oc2c(C)oc3cc(OS(C)(=O)=O)ccc3c2=O)cc1	12.6µM*	u
CCC(Oc1ccc(F)cc1)C(=O)Nc1nc(-c2ccc(F)cc2)ns1 (stereo unspecified)	25.1µM*	u
Cn1c(=O)c2nc(SCCC(=O)O)n(Cc3ccccc3)c2n(C)c1=O	9.1%	13.0%
N#C/C(=C/c1ccc(-c2ccccc2F)o1)c1nc2ccccc2[nH]1	0.0%	76.4%
Cc1ccccc1NC(=O)C(=O)c1c[nH]c2ccccc12	172.7%	2.6%
CCOc1ccc(CN(CC)Cc2cc(=O)oc3ccc(OC)cc23)cc1	u	25.1µM*
COc1ccc(Nc2cc(C)nc(Nc3ccc(NC(=O)C4CCCCC4)cc3)n2)cc1	u	28.2µM*
COc1ccc(Cn2c(C(=O)O)c(CNCc3ccccc3F)c3ccc(OC)cc32)cc1	35.5µM*	0.0%
Cc1cc(C)c(C(=O)Cn2nc(C(=O)O)c3ccccc3c2=O)c(C)c1	2.5%	-6.1%
Cc1ccc(CCNc2ncnc3onc(C)c23)cc1	1.78µM*	1.58µM*
CCCNc1nc(-c2cccc(Cl)c2)cs1	250.7%	25.0%
CCN1C(=O)COc2ccc(-c3nc(NC(=O)c4ccccc4)sc3C)cc21	14.1µM*	10µM*
CCCCOC(=O)c1ccc(NC(=O)c2cc(=O)c3ccccc3o2)cc1	-19.1%	-4.6%
CCOc1ccc(-c2nc(CSCC(=O)N3CCN(c4cccc(C(F)(F)F)c4)CC3)c(C)o2)cc1	28.2µM*	u
CCOc1ccc(-c2nc(CSCC(=O)N3CCN(c4ccc(F)cc4)CC3)c(C)o2)cc1	-0.6%	-4.7%
Cn1c(=O)c2c(ncn2CCC(=O)Nc2ccccc2)n(C)c1=O	4.4%	2.7%
CCOP(=O)(OCC)c1nc(Cc2ccc(Cl)cc2)oc1NCc1ccc2c(c1)OCO2	-1.7%	28.2%
O=C(CSc1ncc(-c2ccc(Br)cc2)o1)N1CCCCCC1	185.8%	4.8%
